Data: the supplement of paper PMC6555819

What was measured:
Assay in all cases: PBM binding z-score (relative to random genomic background probes); higher = stronger binding; sequences stand for … in GC…GCGATTGACAGCGTAGAATGAAGG
[1] = tested on: FXR:RXRa (NR concentration 270 nM, RXRa partner concentration 90 nM)
In short: (§1)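 Binding z-scores take random background probes as their reference. They come from custom Agilent 4×180K protein-binding microarrays incubated 1 h with ligand-free nuclear receptor dimers, with antibodies against each partner (one per run) detecting binding. Scanned fluorescence was regression-normalized.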

[2] = tested on: LXRa:RXRa (NR concentration 270 nM, RXRa partner concentration 90 nM)
In short: as §1

[3] = tested on: LXRa homodimer (NR concentration 270 nM)
In short: as §1

[4] = tested on: LXRb:RXRa (NR concentration 270 nM, RXRa partner concentration 90 nM)
In short: as §1

[5] = tested on: LXRb homodimer (NR concentration 270 nM)
In short: as §1

[6] = tested on: PPARa:RXRa (NR concentration 270 nM, RXRa partner concentration 90 nM)
In short: as §1

[7] = tested on: PPARg:RXRa (NR concentration 180 nM, RXRa partner concentration 90 nM)
In short: as §1

[8] = tested on: PPARg:RXRa 270nM:90nM, anti-RXR (NR concentration 270 nM, RXRa partner concentration 90 nM)
In short: as §1

[9] = tested on: PPARg:RXRa 30nM:10nM, anti-RXR (NR concentration 30 nM, RXRa partner concentration 10 nM)
In short: as §1

[10] = tested on: PPARg:RXRa 90nM:30nM, anti-RXR (NR concentration 90 nM, RXRa partner concentration 30 nM)
In short: as §1

[11] = tested on: PPARg:RXRa DBDmut IVT, anti-RXR (DBD mutation: RXRa K156A/R161A, NR concentration 270 nM, RXRa partner concentration 90 nM)
In short: as §1

[12] = tested on: PPARg:RXRa IVT, anti-PPARg (NR concentration 270 nM, RXRa partner concentration 90 nM)
In short: as §1

[13] = tested on: PPARg DBDmut:RXRa IVT, anti-PPARg (DBD mutation: PPARg1 K132A/R137A, NR concentration 270 nM, RXRa partner concentration 90 nM)
In short: as §1

[14] = tested on: PPARg DBDmut IVT, anti-PPARg (DBD mutation: PPARg1 K132A/R137A, NR concentration 270 nM)
In short: as §1

[15] = tested on: PPARg homodimer (NR concentration 180 nM)
In short: as §1

[16] = tested on: PXR:RXRa (NR concentration 270 nM, RXRa partner concentration 90 nM)
In short: as §1

[17] = tested on: PXR homodimer (NR concentration 270 nM)
In short: as §1

[18] = tested on: RARa:RXR (NR concentration 270 nM, RXRa partner concentration 90 nM)
In short: as §1

[19] = tested on: RARa homodimer (NR concentration 270 nM)
In short: as §1

[20] = tested on: RARb:RXRa (NR concentration 270 nM, RXRa partner concentration 90 nM)
In short: as §1

| Sequence | PBM binding z-score [1] | PBM binding z-score [2] | PBM binding z-score [3] | PBM binding z-score [4] | PBM binding z-score [5] | PBM binding z-score [6] | PBM binding z-score [7] | PBM binding z-score [8] | PBM binding z-score [9] | PBM binding z-score [10] | PBM binding z-score [11] | PBM binding z-score [12] | PBM binding z-score [13] | PBM binding z-score [14] | PBM binding z-score [15] | PBM binding z-score [16] | PBM binding z-score [17] | PBM binding z-score [18] | PBM binding z-score [19] | PBM binding z-score [20] |
| --- | --- | --- | --- | --- | --- | --- | --- | --- | --- | --- | --- | --- | --- | --- | --- | --- | --- | --- | --- | --- |
| AGAACTAGGGCACGCTGAGTTGATAGCAGAGTAG | -0.159 | -0.0416 | -0.762 | -0.394 | -0.896 | 3.01 | 5.21 | 4.47 | 1.85 | 3.37 | 8.03 | 7.98 | 3.17 | 2.05 | 0.0464 | 0.214 | -0.312 | -0.11 | -0.599 | 1.58 |
| CAAACTAGGTCAAAAGTCAAAGTCGAGCCAACCA | 4.73 | 3.95 | 0.814 | 2.97 | 0.644 | 6.39 | 11.9 | 9.92 | 9.77 | 11 | 8.48 | 8.18 | 0.975 | 1.19 | 1.78 | 2.68 | -0.0368 | 4.56 | 0.778 | 3.78 |
| TGAATGAGGTTAAAGATCAGGGAACGTGGCGTCG | 3.08 | 2.42 | -0.304 | 1.71 | 0.375 | 4.63 | 5.54 | 6.57 | 4.6 | 6.57 | 2.04 | 3.27 | 0.612 | 0.495 | 1.15 | 1.99 | 0.0833 | 3.37 | 0.135 | 1.97 |
| CCGAGTAGGTTATGCGGCATTCAGGCAACGGTGA | -0.091 | 0.00702 | -0.177 | -0.0522 | -0.569 | 0.802 | 0.774 | 1.06 | -0.439 | 0.685 | 2.82 | 2.03 | -1.08 | -0.567 | 0.671 | -0.0535 | 0.0083 | 0.343 | 0.296 | 0.464 |
| TCGAGTAGGTTAGGTGCATTCAGAATGGCGTCGA | -0.264 | -0.0402 | -0.55 | 0.172 | -1.05 | 0.236 | -0.209 | 0.709 | 0.736 | 0.505 | 1.94 | 1.03 | -0.609 | -0.486 | -0.132 | 0.0438 | 0.333 | -0.0756 | -0.18 | 0.175 |
| TAGCCTAGGTCATGGGCAAGTATACCACGCGAAC | 4.43 | 3.35 | 0.241 | 2.46 | -0.306 | 4.37 | 3.93 | 3.3 | 0.879 | 2.22 | 1.64 | 3.48 | -0.144 | 0.186 | 1.13 | 1.51 | -0.303 | 2.48 | -0.000605 | 4.09 |
| ATATGTACGTTATCGGGTCATTCAGTTTGCGCAT | 2.05 | 2.01 | 1.02 | 2.32 | 1.03 | 2.67 | 1.3 | 1.35 | 0.0555 | 0.972 | 1.03 | 2.37 | 1.71 | 1.76 | 1.32 | 3.32 | 7.47 | 3.02 | 0.585 | 1.93 |
| ACTAGCAGGCCAAGGGTAACTCAAGATTAGTCCG | -0.105 | 0.773 | -0.457 | -0.0796 | -0.553 | 1.83 | 3.38 | 4.86 | 2.86 | 4.78 | 0.865 | 1.67 | -0.794 | -0.439 | 0.663 | -0.287 | -0.127 | 0.0162 | -0.543 | 0.971 |
| ATCTCTAGGTAAGACTCTGTTCAGTGAAGAACGC | 0.455 | 0.64 | 0.527 | 0.145 | 0.866 | 0.0687 | 0.000617 | 0.133 | 0.343 | 0.426 | 2.14 | 1.19 | 0.717 | 0.753 | 0.889 | -0.0649 | 0.53 | 0.421 | 1.18 | 0.151 |
| TCGAGTAGGTTAGGGGCATTCATAATGGCGTCGA | 0.0373 | 0.369 | 0.0659 | 0.931 | -0.211 | 1.4 | 1.06 | 2.19 | 1.35 | 1.98 | 2.14 | 1.72 | -0.476 | -0.145 | 0.584 | 0.584 | 0.233 | 0.705 | 0.173 | 1.07 |
| CCTCGGAGGAAAACAGGAGGTCAGAGCTGCCAGA | 0.663 | 1.69 | 1.63 | 1.44 | -0.702 | 2.13 | 0.128 | -0.0182 | -0.762 | -0.104 | -0.518 | 0.00562 | -1.65 | -1.51 | 1.04 | 1.5 | 0.172 | 1.95 | 0.262 | 1.53 |
| CCGACTGGGGCAAGGTTACAATAACGCACAGCCA | 0.137 | 0.576 | -0.19 | 0.492 | -1.15 | 1.94 | 3 | 2.86 | 1.2 | 2.36 | 3.2 | 3.29 | -0.578 | -1.14 | 0.441 | 0.333 | -0.113 | 0.945 | 0.189 | 1.38 |
| CGTCCAAGGTCATAGGAGGTTAGTGAAGACAGAT | 7.23 | 6.11 | 2.12 | 4.77 | 0.715 | 5.61 | 4.92 | 5 | 2.04 | 3.54 | 2.69 | 3.67 | 0.657 | -0.0801 | 3 | 5.46 | 2.22 | 4.61 | 1.31 | 5.06 |
| CAACCTAGGTCAAGGTCAAAGTCGGTTTGTGCCA | 6.38 | 5.56 | 3.63 | 4.92 | 1.07 | 5.51 | 5.92 | 5.74 | 2.75 | 4.69 | 4.85 | 5.78 | -0.338 | 0.164 | 3.33 | 5.19 | 1.48 | 5.29 | 0.703 | 5.17 |
| TCTGCTAGGTCAACGATGGTCCGCTAATCTGCTA | 2.99 | 2.08 | -0.377 | 1.02 | -0.262 | 3 | 2.07 | 2.75 | 1.9 | 2.22 | 4.07 | 4 | -0.429 | 0.0666 | 0.694 | 0.998 | -0.847 | 1.91 | -0.449 | 3.91 |
